The targets below were run with C#CCNC(=O)CCSSCCC(=O)NCCc1ccc(C=O)c(C=O)c1 (assay: lysine labeling ratio R10:1 (500 µM / 50 µM probe), SILAC-ABPP in living cells; higher = lower intrinsic lysine reactivity toward the probe, active = 2 or less). Conditions: HeLa; probe concentrations 500 vs 50 µM.
How it was run: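 Measurements came from LC-MS/MS on a TIMS-TOF Pro of mixed SILAC light and heavy HeLa lysates after click to biotin-azide, trypsin digestion, neutravidin capture, DTT release and alkylation. Before lysis, the living cells sat in PBS at room temperature with 50 µM or 500 µM of an alkyne-tagged, disulfide-linked lysine probe, and labels were swapped forward and reverse. R per lysine is the median across both swap directions of the filtered median high-probe/low-probe MS1 peptide ratio. The cap is 20.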

Sequence of UniProt Q6ZMR3 (Q6ZMR3 whole entry): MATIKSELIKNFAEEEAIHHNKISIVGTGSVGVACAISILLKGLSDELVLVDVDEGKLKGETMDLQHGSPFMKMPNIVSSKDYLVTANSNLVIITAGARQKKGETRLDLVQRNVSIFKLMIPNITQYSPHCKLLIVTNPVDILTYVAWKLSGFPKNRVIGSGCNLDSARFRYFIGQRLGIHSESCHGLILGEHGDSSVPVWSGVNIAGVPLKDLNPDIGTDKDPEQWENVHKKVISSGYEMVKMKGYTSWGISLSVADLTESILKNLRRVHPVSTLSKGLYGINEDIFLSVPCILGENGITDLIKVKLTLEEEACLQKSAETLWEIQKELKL
Sequence of UniProt Q9Y653 (Q9Y653 whole entry): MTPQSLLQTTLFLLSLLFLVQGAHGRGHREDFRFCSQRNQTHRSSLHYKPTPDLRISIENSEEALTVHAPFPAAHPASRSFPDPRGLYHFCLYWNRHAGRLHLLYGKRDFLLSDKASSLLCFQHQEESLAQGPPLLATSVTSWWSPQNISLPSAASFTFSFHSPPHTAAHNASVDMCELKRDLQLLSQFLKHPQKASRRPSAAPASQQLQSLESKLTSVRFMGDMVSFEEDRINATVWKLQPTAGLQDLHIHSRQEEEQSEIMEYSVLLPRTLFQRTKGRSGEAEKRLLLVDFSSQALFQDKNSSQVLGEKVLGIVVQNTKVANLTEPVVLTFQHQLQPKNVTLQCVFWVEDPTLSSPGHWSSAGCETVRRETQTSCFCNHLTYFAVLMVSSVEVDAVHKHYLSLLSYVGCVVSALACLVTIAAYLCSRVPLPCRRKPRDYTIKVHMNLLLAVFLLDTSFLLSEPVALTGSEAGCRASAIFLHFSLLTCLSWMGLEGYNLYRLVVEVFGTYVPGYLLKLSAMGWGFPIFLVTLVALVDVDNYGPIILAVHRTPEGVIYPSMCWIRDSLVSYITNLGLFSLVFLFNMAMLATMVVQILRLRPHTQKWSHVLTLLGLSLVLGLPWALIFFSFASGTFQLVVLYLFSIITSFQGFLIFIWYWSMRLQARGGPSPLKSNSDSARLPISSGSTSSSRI
Sequence of UniProt P54760 (P54760 whole entry): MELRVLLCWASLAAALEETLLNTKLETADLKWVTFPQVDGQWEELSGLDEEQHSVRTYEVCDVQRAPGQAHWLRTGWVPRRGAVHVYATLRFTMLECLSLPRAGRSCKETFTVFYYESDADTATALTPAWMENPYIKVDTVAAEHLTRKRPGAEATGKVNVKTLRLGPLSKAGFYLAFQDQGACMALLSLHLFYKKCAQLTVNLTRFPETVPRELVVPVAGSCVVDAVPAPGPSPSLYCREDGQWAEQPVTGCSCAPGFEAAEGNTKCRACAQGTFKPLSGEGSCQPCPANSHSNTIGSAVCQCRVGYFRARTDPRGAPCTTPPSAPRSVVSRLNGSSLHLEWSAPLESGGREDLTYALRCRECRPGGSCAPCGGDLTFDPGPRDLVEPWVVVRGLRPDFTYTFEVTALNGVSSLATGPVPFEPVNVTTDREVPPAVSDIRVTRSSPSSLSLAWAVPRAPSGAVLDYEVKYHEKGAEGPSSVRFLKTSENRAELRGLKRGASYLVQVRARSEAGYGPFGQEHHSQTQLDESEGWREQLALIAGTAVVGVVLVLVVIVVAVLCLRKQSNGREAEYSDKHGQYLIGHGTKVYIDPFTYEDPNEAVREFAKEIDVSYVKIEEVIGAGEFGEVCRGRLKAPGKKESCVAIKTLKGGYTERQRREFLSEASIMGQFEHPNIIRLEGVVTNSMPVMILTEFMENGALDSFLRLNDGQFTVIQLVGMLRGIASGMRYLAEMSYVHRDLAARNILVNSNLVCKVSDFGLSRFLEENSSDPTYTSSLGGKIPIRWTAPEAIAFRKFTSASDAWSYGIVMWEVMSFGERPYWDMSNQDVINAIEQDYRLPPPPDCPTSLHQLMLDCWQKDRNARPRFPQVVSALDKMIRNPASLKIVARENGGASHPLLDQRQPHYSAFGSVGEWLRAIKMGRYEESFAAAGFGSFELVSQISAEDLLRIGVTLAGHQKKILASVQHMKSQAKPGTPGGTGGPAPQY
Sequence of UniProt P22626 (P22626 whole entry): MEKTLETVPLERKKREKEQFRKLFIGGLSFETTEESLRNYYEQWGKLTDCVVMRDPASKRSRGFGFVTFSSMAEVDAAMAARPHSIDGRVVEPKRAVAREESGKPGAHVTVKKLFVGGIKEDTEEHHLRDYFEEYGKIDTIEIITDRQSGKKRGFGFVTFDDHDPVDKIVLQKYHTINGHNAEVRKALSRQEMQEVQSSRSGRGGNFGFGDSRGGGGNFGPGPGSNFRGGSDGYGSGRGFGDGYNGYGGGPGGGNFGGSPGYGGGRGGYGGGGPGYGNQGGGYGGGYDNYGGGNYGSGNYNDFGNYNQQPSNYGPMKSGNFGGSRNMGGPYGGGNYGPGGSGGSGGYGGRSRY
Sequence of UniProt P21333 (P21333 whole entry): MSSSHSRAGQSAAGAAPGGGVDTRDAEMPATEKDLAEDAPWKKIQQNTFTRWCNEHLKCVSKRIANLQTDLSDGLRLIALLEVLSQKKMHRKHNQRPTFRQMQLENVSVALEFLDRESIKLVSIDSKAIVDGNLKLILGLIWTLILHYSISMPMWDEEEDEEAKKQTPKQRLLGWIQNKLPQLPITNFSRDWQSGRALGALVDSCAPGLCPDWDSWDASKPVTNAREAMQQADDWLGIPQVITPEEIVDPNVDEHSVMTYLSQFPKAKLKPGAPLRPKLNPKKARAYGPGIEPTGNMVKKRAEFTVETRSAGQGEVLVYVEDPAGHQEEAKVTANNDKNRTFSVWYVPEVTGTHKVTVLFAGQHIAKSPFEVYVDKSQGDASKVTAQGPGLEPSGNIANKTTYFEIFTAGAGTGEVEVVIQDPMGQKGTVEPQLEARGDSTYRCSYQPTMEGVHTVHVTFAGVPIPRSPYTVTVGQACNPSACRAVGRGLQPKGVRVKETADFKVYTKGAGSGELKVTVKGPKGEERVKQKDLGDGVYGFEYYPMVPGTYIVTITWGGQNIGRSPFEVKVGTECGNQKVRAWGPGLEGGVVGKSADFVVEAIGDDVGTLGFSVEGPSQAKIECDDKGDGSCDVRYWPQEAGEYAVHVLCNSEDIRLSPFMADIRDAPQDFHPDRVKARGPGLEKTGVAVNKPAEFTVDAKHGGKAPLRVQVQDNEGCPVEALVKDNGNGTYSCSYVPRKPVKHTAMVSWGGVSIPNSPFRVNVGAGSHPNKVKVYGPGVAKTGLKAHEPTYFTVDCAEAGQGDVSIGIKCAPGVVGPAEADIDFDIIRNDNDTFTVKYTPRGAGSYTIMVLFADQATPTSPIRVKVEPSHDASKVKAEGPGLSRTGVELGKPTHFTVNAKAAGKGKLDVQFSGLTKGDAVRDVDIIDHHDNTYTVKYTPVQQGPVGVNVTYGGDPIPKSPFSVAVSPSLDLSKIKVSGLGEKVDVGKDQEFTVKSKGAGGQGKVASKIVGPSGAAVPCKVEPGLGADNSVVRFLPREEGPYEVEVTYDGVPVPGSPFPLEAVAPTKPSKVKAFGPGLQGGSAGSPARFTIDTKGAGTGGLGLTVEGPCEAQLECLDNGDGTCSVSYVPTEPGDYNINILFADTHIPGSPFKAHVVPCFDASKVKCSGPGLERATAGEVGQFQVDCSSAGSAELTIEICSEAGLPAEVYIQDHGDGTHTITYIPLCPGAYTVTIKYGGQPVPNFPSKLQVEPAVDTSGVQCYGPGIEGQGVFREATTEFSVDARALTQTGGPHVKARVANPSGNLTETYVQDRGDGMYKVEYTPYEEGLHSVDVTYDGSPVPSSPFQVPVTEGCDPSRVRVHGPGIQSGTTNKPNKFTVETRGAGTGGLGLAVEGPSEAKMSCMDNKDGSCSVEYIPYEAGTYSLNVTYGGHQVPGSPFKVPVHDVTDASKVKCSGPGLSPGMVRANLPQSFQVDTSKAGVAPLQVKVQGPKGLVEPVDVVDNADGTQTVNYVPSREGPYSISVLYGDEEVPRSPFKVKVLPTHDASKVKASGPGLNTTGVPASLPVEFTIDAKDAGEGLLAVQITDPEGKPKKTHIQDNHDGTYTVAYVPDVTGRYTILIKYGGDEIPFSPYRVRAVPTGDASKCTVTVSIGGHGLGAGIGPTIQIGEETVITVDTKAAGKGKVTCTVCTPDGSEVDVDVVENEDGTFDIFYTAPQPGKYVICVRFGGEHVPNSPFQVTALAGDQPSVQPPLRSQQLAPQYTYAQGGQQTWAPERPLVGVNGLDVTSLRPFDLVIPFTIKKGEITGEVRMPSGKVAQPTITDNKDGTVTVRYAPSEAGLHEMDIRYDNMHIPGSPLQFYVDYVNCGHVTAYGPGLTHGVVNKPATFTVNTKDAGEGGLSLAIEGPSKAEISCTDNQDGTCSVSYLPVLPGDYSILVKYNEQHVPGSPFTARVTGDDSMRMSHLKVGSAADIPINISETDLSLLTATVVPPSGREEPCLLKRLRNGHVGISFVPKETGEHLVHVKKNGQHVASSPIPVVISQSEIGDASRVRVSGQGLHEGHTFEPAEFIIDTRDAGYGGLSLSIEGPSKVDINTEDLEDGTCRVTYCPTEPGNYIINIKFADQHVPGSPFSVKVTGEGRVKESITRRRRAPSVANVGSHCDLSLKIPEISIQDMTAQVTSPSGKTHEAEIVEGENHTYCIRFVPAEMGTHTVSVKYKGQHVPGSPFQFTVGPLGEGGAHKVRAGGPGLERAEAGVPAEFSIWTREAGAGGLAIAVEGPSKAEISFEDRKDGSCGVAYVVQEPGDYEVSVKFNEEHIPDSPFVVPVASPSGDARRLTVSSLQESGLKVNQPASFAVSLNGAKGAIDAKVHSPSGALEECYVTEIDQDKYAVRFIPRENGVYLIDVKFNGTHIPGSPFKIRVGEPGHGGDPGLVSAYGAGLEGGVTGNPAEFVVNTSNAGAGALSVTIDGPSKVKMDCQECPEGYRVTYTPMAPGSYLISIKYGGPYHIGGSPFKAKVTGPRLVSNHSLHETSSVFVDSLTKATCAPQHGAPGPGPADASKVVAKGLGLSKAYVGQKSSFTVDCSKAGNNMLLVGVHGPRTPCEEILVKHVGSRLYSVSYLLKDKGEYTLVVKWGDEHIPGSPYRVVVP

Row | Target | lysine labeling ratio R10:1
1 | EPHB4 (lysine site: K474) (UniProt P54760) | 0.746 (active)
2 | SPTBN1 (lysine site: K1021) (UniProt Q01082) | 6.62 (inactive)
3 | UniProt Q8WXI7 (lysine site: K12623) | 3.22 (inactive)
4 | UniProt Q15149 (lysine site: K1552) | 2.31 (inactive)
5 | TLN1 (lysine site: K1221) (UniProt Q9Y490) | 1.89 (active)
6 | HSP90AB1 (lysine site: K624) (UniProt P08238) | 7.02 (inactive)
7 | PGK1 (lysine site: K146) (UniProt P00558) | 1.57 (active)
8 | LRP1 (lysine site: K458) (UniProt Q07954) | 2.56 (inactive)
9 | UniProt Q9Y5I4 (lysine site: K686) | 5.99 (inactive)
10 | HNRNPU (lysine site: K592) (UniProt Q00839) | 2.21 (inactive)
11 | PTGES2 (lysine site: K233) (UniProt Q9H7Z7) | 2.07 (inactive)
12 | UniProt Q9Y653 (lysine site: K49) | 1.54 (active)
13 | SPTAN1 (lysine site: K2000) (UniProt Q13813) | 0.553 (active)
14 | UniProt Q6ZMR3 (lysine site: K155) | 2.54 (inactive)
15 | PTPRF (lysine site: K61) (UniProt P10586) | 1.48 (active)
16 | LRP8 (lysine site: K420) (UniProt Q14114) | 0.962 (active)
17 | ASPH (lysine site: K552) (UniProt Q12797) | 4.2 (inactive)
18 | EEF1G (lysine site: K437) (UniProt P26641) | 3.73 (inactive)
19 | PDIA4 (lysine site: K366) (UniProt P13667) | 1.22 (active)
20 | HNRNPA2B1 (lysine site: K173) (UniProt P22626) | 7.67 (inactive)

Row | Target | lysine labeling ratio R10:1
21 | UniProt P22413 (lysine site: K465) | 1.52 (active)
22 | DCBLD2 (lysine site: K391) (UniProt Q96PD2) | 3.28 (inactive)
23 | DSTN (lysine site: K132) (UniProt P60981) | 1.32 (active)
24 | FRAS1 (lysine site: K3093) (UniProt Q86XX4) | 3.29 (inactive)
25 | SLC39A10 (lysine site: K66) (UniProt Q9ULF5) | 0.9 (active)
26 | HSPA8 (lysine site: K328) (UniProt P11142) | 3.91 (inactive)
27 | CLU (lysine site: K322) (UniProt P10909) | 1.38 (active)
28 | EZR (lysine site: K143) (UniProt P15311) | 2.46 (inactive)
29 | UniProt P61978 (lysine site: K34) | 3.82 (inactive)
30 | TXNRD1 (lysine site: K396) (UniProt Q16881) | 2.09 (inactive)
31 | ATP6AP1 (lysine site: K380) (UniProt Q15904) | 1.79 (active)
32 | FLNA (lysine site: K724) (UniProt P21333) | 1.76 (active)
33 | UniProt P46781 (lysine site: K180) | 2.7 (inactive)
34 | FKBP4 (lysine site: K390) (UniProt Q02790) | 3.84 (inactive)
35 | UniProt O60462 (lysine site: K499) | 1.47 (active)
36 | IGSF3 (lysine site: K191) (UniProt O75054) | 4.16 (inactive)
37 | SHMT2 (lysine site: K103) (UniProt P34897) | 4.3 (inactive)
38 | LAMP1 (lysine site: K137) (UniProt P11279) | 2.74 (inactive)
39 | XRCC5 (lysine site: K481) (UniProt P13010) | 1.45 (active)
40 | UniProt O95980 (lysine site: K684) | 1.24 (active)

From the supplement of paper PMC11001985
